From PubChem
FBW7 act = FBW7 E3 ligase activators, primary screen, biochemical, AlphaScreen, human; normalized activity (activation), % at 26.1 µM; AlphaScreen FBW7–phospho-cyclin E peptide binding, activator screen; F-box/WD repeat-containing protein 7 (Homo sapiens), Q969H0; 0.13% of 650,000 active; in the data active = normalized activity above about 1.9%;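 also: purified mutant Fbw7 with reduced substrate affinity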
Target sequence (Q969H0 whole entry, looked up): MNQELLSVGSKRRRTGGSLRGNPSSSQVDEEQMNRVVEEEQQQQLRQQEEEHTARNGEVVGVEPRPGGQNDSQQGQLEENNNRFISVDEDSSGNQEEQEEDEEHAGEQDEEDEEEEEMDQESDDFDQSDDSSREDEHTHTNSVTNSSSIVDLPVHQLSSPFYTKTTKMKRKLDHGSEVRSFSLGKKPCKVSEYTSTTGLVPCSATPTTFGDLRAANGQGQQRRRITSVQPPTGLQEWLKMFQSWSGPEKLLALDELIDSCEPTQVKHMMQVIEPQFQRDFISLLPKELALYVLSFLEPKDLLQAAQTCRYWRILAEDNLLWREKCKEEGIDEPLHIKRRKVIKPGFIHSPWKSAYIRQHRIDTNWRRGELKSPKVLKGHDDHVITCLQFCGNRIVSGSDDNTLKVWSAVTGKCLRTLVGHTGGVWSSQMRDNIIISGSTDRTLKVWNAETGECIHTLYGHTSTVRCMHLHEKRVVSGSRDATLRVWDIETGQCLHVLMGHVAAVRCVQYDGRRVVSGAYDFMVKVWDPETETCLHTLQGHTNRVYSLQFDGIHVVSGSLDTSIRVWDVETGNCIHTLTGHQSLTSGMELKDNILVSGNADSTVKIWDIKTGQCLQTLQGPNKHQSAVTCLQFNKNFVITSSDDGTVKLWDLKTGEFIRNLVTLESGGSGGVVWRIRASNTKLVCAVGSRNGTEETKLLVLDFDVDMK
TEAD-YAP inh = TEAD-YAP interaction inhibition, primary screen, TEAD-YAP interaction inhibitor project, luminescence, HEK-TIYL cells; TEAD-Gal4/YAP UAS-luciferase luminescence; inhibition, % at 9.12 µM; AID 1259422, 2018; 1.4% of 640,000 active; in the data active = inhibition above about 32%
MITF inh = MITF inhibitors, primary screen, biochemical, AlphaScreen, human | inhibition, % at 2.6 µM | Microphthalmia-associated transcription factor (Homo sapiens), O75030 | AID 1259374, 2018 | AlphaScreen MITF homodimerization, bead proximity signal | 0.91% of 650,000 active; in the data active = inhibition above about 50%
GPR151 activ = activators of human GPR151, primary screen, cell-based, PathHunter beta-arrestin, luminescence; 1% of 650,000 active; G-protein coupled receptor 151 (Homo sapiens), Q8TDV0; PathHunter beta-arrestin GPR151 cells; AID 1508602, 2020; activation, % at 11.2 µM; in the data active = activation above about 4.9%
GPR151 conf act = GPR151 activators, triplicate retest, confirmation, cell-based, PathHunter beta-arrestin, luminescence. shares compounds with GPR151 activ. GPR151 PathHunter beta-arrestin cells, 90 min; % of EA-reagent control over plate median. activation, % at 11.2 µM. 6,700 tested, under 10 active;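 active = mean percent activation across replicates above the confirmation screen cutoff of 4.91%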
GPR119 counter = GPR119 activators in beta-arrestin cells, counter-screen for GPR151 activator project, cell-based, PathHunter beta-arrestin, luminescence, triplicate; shares compounds with GPR151 activ; 90 min; 0 = compound-well median, 100 = enzyme-acceptor control; activation, % at 11.2 µM; 0.3% of 6,700 active; AID 1508611, 2020;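 active = mean percent activation in the counterscreen above 29.09%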;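 also: counterscreen on off-target GPR119 to flag nonselective hits from the GPR151 activator screen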
Each line names hits and unclear results; the compound was inactive in the other large screens (follow-up assays come after a bar, where shown). A selection: hits, their analogues and other compounds. The true share with any hit is near 3.5%.

CNc1nc2c(C)cccn2c(=O)c1C=O	none
COCCCn1c(=O)[nH]c2ncc(-c3cc(OC)c(OC)c(OC)c3)nc21	GPR151 activ 6.0 | GPR151 conf act inactive | GPR119 counter inactive
COc1ccc(/C(N)=N/OC(=O)COc2ccc(Cl)cc2Cl)cc1	none
CCS/C(=C(\C#N)C(N)=O)c1ccc(-c2ccccc2)[nH]1	GPR151 activ 5.2 | GPR151 conf act inactive | GPR119 counter inactive
COc1ccccc1N(CN1CCCC1=O)C(=O)c1cccc(F)c1	none
Nc1c(C(=O)Nc2ccc3c(c2)OCCO3)sc2nc(-c3cccs3)ccc12	GPR151 activ 6.3 | GPR151 conf act inactive | GPR119 counter inactive
Cc1ccc2c(c1)-c1c(ssc1=S)C(C)(C)N2C(=O)c1ccccc1Cl	GPR151 activ 6.2 | GPR151 conf act inactive | GPR119 counter inactive
CCOc1cc(N)c([N+](=O)[O-])cc1OCC	none
COc1cccc(C(=O)Nc2cc([N+](=O)[O-])ccc2OC)c1	none
CCNCCC1CCC(=O)N1CC1OCCc2ccccc21 (centres undefined)	none
O=C(CCc1ccccc1)NN1C(=O)CCC1=O	none
C[C@@H](O)C(=O)N1CCCN(S(=O)(=O)c2cccc3cnccc23)CC1	none
Cc1cc(Nc2ccc(Oc3ccccc3)cc2)nc(Nc2ccccn2)n1	GPR151 activ 5.9 | GPR151 conf act inactive | GPR119 counter inactive
CC1(CCc2ccccc2)NC(=O)NC1=O (centres undefined)	GPR151 activ 8.6 | GPR151 conf act inactive | GPR119 counter inactive
O=C(Cn1cc([N+](=O)[O-])cn1)Nc1ccccn1	none
CC1=C(C(=O)OCCOc2ccccc2)C(c2cccc(O)c2)C2=C(CC(c3ccccc3)CC2=O)N1 (centres undefined)	GPR151 activ 14.1 | GPR151 conf act inactive | GPR119 counter inactive
O=C1CCCN1CCn1cnc2c(NCCOc3ccccc3)nc(N3CCc4ccccc4C3)nc21	GPR151 activ 15 | GPR151 conf act inactive | GPR119 counter inactive
Cc1ccc(-c2nc(CSCC(=O)N3CCOCC3)c(C)o2)cc1	GPR151 activ 5.0 | GPR151 conf act inactive | GPR119 counter inactive
OC1CCN(c2cc(-c3ccccc3)nc(-c3cccnc3)n2)CC1	none
Cc1cc(S(=O)(=O)NC2CCCCC2)ccc1OCC(=O)Nc1ccccc1F	GPR151 activ 5.0 | GPR151 conf act inactive | GPR119 counter inactive
O=C(c1ccccc1)c1ccc(-n2ccnc2)c([N+](=O)[O-])c1	GPR151 activ 7.3 | GPR151 conf act inactive | GPR119 counter inactive
Cc1cccc(CN2CCN(Cc3nc(-c4ccc(F)cc4)cs3)CC2CCO)n1 (centres undefined)	GPR151 activ 10 | GPR151 conf act inactive | GPR119 counter inactive
CNCCOc1cccc(OC(C)C)c1	GPR151 activ 4.9 | GPR151 conf act inactive | GPR119 counter inactive
COc1ccc(/C=N\NC(=O)c2cnccn2)cc1OCc1ccccc1	GPR151 activ 5.8 | GPR151 conf act inactive | GPR119 counter inactive
Nc1cc(C(=O)c2ccc(O)c(N)c2)ccc1O	none
CCN(CC)C(=O)C1CCCN(c2nc(Nc3ccc(NC(C)=O)cc3)c3ncn(CCN4CCCC4=O)c3n2)C1 (centres undefined)	GPR151 activ 6.4 | GPR151 conf act inactive | GPR119 counter inactive
COc1ccc(OC)c(C(=O)c2oc3ccc(Cl)cc3c2NC(C)=O)c1	none
COc1ccc2oc(-c3csc(NC(=O)c4ccccc4Br)n3)cc2c1	none
CN(CCOc1ccccc1)CC(O)COCc1ccco1 (centres undefined)	none
CC(Nc1nc(CN(C)C2CCOCC2)nc2ccccc12)c1ccc(F)cc1 (centres undefined)	GPR151 activ 7.7 | GPR151 conf act inactive | GPR119 counter inactive
O=C1N[C@@H](Cc2cnc[nH]2)C(=O)N2CCN(C(=O)NC3CCCCC3)C[C@H]12	none
Cc1ccc(C)c(N2CCN(Cc3cccnc3)CC2)c1	none
Cc1nnc2c(Nc3ccccc3N3CCCCC3)nc3ccccc3n12	none
COc1cccc(CN(C(=O)/C=C/c2ccc(Cl)cc2)C2CCS(=O)(=O)C2)c1 (centres undefined)	GPR151 activ 6.9 | GPR151 conf act inactive | GPR119 counter inactive
CCOC(=O)CN1C(=O)COc2ccc(Cl)cc21	GPR151 activ 5.6 | GPR151 conf act inactive | GPR119 counter inactive
O=C(/C=C/c1c(F)cccc1Cl)NCCN1CCOCC1	GPR151 activ 6.2 | GPR151 conf act inactive | GPR119 counter inactive
CC1(C)CC(=O)C2=C(C1)OC(c1ccc(Cl)cc1Cl)C(C#N)=C2N (centres undefined)	GPR151 activ 10 | GPR151 conf act inactive | GPR119 counter inactive
Cc1ccc(-c2ccc(SCC(=O)N3CCCC3)nn2)cc1	GPR151 activ 6.0 | GPR151 conf act inactive | GPR119 counter inactive
CSc1ccc(CN2CCC(n3nccc3NC(=O)Nc3cccc(F)c3)CC2)cc1	none
CC(NC(=O)c1ccc(C#N)cc1F)c1ccccc1 (centres undefined)	none
COC(=O)c1ccc2c(=O)n(CCc3ccc(OC)c(OC)c3)c(SCC(=O)Nc3cc(C)on3)nc2c1	GPR151 activ 5.8 | GPR151 conf act inactive | GPR119 counter inactive
Cc1cc(C(C)(C)C)ccc1OCCOCCN1CCN(C)CC1	none
O=C(Nc1cc2ccccc2cc1NC(=O)c1ccc(Cl)cc1)c1ccc(Cl)cc1	GPR151 activ 5.6 | GPR151 conf act inactive | GPR119 counter inactive
Cc1ccccc1C(=O)n1cnc2cc([N+](=O)[O-])ccc21	GPR151 activ 7.1 | GPR151 conf act inactive | GPR119 counter inactive
Cc1ccc(NC(=O)/C=C/c2ccco2)nc1	none
CC(C)n1c(N2CCN(c3ccccn3)CC2)nc2c(NCc3cccc(C(F)(F)F)c3)ncnc21	none
O=C1CC(=O)Nc2cc(S(=O)(=O)Nc3cccc4c3CCCC4)ccc2N1	none
N#C/C(=C\c1nn(CCO)c(N)c1C#N)c1ccco1	none
CC1=C(C(=O)OCC2CCCO2)C(c2cccc([N+](=O)[O-])c2)C2=C(CCCC2=O)N1 (centres undefined)	GPR151 activ 6.1 | GPR151 conf act inactive | GPR119 counter inactive
COc1ccc(C(=O)N[C@H](Cc2ccccc2)c2nc(-c3ccncc3)n[nH]2)cc1	none
CCSc1ccccc1C(=O)NC(C)c1ccccc1 (centres undefined)	GPR151 activ 5.5 | GPR151 conf act inactive | GPR119 counter inactive
